{"source": "PubChem BioAssay AID651642", "about": "(Sanford-Burnham Center for Chemical Genomics, 2012)", "note": "Calls of active or inactive are those of the source.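 The calls were made as follows: active = average half-effect concentration of 10 µM or less in every one of the four cell panels; inactive = the rest.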", "data": [{"system": "H9c2", "experiment": "cardiomyocyte survival under oxidative or metabolic stress – cell-based, panel, H9c2 and HL-1, H2O2, 2-deoxyglucose, ATP luminescence, SAR follow-up (AID 651642)", "details": "H9c2/HL-1 cardiomyocyte H2O2 oxidative damage, mean of runs, with H2O2", "values": [{"smiles": "CCOC(=O)c1cccc(NC(=O)CNC(=O)c2cc(-c3cc(OC)c(OC)c(OC)c3)nc3ccc(Br)cc23)c1", "outcome": "active"}, {"smiles": "COc1ccc2c(c1OC)C(=O)N1c3ccccc3C(=O)N(Cc3ccccc3Cl)C21", "note": "(stereo not drawn)", "outcome": "inactive"}, {"smiles": "CCOC(=O)c1cccc(NC(=O)c2cc(-c3cc(OC)c(OC)c(OC)c3)nc3ccc(OC)cc23)c1", "outcome": "active"}, {"smiles": "CCNC(=O)c1cccc(NC(=O)c2cc(-c3cc(OC)c(OC)c(OC)c3)nc3ccccc23)c1", "outcome": "active"}, {"smiles": "COc1ccccc1CN1C(=O)c2ccccc2N2C(=O)c3c(ccc(OC)c3OC)C12", "note": "(stereo not drawn)", "outcome": "inactive"}, {"smiles": "CCOC(=O)c1cccc(NC(=O)c2cc(-c3cc(OC)c(OC)c(OC)c3)nc3cc(Cl)ccc23)c1", "outcome": "inactive"}, {"smiles": "COc1cc(-c2cc(C(=O)Nc3cccc(C(=O)N4CCOCC4)c3)c3ccccc3n2)cc(OC)c1OC", "outcome": "active"}, {"smiles": "COc1ccc2nc(-c3cc(OC)c(OC)c(OC)c3)cc(C(=O)NCC(=O)Nc3ccc(C(C)=O)cc3)c2c1", "outcome": "active"}, {"smiles": "COc1cc(-c2cc(C(=O)Nc3cccc(C(=O)NC4CC4)c3)c3ccccc3n2)cc(OC)c1OC", "outcome": "active"}, {"smiles": "COc1cc(-c2cc(C(=O)Nc3cccc(C(N)=O)c3)c3ccccc3n2)cc(OC)c1OC", "outcome": "active"}, {"smiles": "COc1ccc2nc(-c3cc(OC)c(OC)c(OC)c3)cc(C(=O)NCC(=O)Nc3cccc(C(C)=O)c3)c2c1", "outcome": "inactive"}, {"smiles": "COC(=O)CNC(=O)c1cc(-c2cc(OC)c(OC)c(OC)c2)nc2ccccc12", "outcome": "inactive"}, {"smiles": "COc1cc(-c2cc(C(=O)NCC(=O)Nc3ccc(C(C)=O)cc3)c3cc(C)ccc3n2)cc(OC)c1OC", "outcome": "active"}, {"smiles": "COc1cc(-c2cc(C(=O)Nc3cccc(C(=O)N(C)C)c3)c3ccccc3n2)cc(OC)c1OC", "outcome": "inactive"}, {"smiles": "COc1cc(-c2cc(C(=O)NCC(=O)Nc3ccc(C(C)=O)cc3)c3cc(F)ccc3n2)cc(OC)c1OC", "outcome": "inactive"}, {"smiles": "COc1cc(-c2cc(C(=O)NCC(=O)Nc3ccc(C(C)=O)cc3)c3ccccc3n2)cc(OC)c1OC", "outcome": "inactive"}, {"smiles": "COc1cc(-c2cc(C(=O)Nc3cccc(C(C)=O)c3)c3cc(C)ccc3n2)cc(OC)c1OC", "outcome": "active"}, {"smiles": "COc1ccc2c(c1OC)C(=O)N1c3ccccc3C(=O)N(Cc3cccc(Br)c3)C21", "note": "(stereo not drawn)", "outcome": "inactive"}]}]}
